Test [1] deals with Sphingosine kinase 1 (Homo sapiens) (UniProt Q9NYA1). Particulars: at 1 µM.
Test [2] addresses T1, Sphingosine kinase 2 (Homo sapiens) (UniProt Q9NRA0).
T1 sequence (whole entry): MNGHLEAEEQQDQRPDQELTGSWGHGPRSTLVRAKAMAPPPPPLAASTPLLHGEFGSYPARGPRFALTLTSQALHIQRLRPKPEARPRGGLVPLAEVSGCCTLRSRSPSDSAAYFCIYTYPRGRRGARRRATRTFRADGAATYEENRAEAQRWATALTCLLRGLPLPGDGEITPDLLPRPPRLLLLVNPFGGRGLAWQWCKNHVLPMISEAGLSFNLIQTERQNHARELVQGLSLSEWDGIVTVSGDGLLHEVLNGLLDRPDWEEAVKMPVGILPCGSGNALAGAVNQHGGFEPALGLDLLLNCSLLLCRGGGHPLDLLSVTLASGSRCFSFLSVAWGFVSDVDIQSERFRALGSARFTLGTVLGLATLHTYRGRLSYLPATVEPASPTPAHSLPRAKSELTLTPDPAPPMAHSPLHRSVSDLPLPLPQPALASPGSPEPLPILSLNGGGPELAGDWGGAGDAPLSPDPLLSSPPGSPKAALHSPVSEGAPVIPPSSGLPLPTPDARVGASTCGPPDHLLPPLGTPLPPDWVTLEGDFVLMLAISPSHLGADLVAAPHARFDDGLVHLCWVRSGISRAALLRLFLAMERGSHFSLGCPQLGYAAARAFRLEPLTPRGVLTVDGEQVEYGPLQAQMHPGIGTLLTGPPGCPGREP
The note with it: at 0.1 µM.

For test [3], the target named is T1, Sphingosine kinase 2 (Homo sapiens). Particulars: at 1 µM.
The target of test [4] is Casein kinase II subunit alpha (Homo sapiens) (UniProt P68400). Particulars: at 0.1 µM.
Casein kinase II subunit alpha (Homo sapiens), sequence (P68400 whole entry, looked up): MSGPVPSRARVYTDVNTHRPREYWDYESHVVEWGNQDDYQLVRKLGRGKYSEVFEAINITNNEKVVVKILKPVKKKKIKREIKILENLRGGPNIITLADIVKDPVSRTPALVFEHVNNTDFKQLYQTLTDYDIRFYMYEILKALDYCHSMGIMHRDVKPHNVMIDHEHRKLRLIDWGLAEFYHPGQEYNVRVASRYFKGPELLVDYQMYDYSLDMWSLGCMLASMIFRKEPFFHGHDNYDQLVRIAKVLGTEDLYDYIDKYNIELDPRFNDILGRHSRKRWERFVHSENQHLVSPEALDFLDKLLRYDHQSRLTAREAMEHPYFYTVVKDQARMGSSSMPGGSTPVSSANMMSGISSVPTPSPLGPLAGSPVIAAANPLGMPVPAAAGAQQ
The target is the same in test [5]. Particulars: at 1 µM.
In test [6] the target is T2, Inhibitor of nuclear factor kappa-B kinase subunit alpha (Homo sapiens) (UniProt O15111).
T2 sequence (whole entry): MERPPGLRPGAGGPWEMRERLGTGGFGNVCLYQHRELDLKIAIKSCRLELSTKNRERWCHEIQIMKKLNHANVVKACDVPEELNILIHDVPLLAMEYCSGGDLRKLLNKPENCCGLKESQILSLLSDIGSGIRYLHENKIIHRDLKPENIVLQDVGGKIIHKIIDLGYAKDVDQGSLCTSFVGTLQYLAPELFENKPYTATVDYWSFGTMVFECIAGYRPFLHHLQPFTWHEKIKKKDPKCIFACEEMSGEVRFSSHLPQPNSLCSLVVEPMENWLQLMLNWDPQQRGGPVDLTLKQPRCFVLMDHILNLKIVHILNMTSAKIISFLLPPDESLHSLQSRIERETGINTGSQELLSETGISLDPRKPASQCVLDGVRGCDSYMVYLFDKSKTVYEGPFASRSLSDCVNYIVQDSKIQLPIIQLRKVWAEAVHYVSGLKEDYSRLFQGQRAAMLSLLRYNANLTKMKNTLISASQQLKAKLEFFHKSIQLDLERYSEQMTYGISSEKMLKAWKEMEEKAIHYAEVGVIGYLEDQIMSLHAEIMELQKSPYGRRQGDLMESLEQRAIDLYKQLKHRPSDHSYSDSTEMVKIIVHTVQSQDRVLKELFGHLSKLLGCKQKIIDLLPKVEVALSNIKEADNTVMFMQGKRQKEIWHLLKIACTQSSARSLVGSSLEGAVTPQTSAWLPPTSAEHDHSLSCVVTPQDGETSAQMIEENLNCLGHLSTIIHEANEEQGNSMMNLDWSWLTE
The note with it: at 0.1 µM.

The target in test [7] is T2, Inhibitor of nuclear factor kappa-B kinase subunit alpha (Homo sapiens). The note with it: at 1 µM.
The target of test [8] is T3, Inhibitor of nuclear factor kappa-B kinase subunit beta (Homo sapiens) (UniProt O14920).
T3 sequence (whole entry): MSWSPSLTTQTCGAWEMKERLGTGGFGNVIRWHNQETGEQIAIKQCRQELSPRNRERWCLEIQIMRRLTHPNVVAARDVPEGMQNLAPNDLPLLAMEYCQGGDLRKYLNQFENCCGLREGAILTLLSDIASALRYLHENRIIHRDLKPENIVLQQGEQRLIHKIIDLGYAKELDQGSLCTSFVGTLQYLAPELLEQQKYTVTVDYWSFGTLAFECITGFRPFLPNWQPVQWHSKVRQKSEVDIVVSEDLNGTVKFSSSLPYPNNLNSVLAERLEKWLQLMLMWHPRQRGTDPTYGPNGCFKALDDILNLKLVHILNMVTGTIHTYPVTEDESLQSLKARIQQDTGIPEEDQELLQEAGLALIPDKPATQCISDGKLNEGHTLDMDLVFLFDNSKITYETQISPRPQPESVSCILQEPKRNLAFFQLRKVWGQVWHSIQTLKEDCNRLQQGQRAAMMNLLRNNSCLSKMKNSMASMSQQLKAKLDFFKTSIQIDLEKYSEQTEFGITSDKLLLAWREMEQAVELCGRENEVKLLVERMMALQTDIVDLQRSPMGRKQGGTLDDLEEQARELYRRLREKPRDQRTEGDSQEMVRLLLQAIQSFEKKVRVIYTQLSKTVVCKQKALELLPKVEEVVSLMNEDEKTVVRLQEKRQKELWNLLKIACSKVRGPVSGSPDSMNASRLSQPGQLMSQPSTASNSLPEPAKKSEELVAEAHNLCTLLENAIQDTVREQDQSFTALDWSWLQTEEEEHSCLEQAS
Particulars: at 0.1 µM.

Test [9] addresses T3, Inhibitor of nuclear factor kappa-B kinase subunit beta (Homo sapiens). The note with it: at 1 µM.
For test [10], the target named is T4, Inhibitor of nuclear factor kappa-B kinase subunit epsilon (Homo sapiens) (UniProt Q14164).
T4 sequence (whole entry): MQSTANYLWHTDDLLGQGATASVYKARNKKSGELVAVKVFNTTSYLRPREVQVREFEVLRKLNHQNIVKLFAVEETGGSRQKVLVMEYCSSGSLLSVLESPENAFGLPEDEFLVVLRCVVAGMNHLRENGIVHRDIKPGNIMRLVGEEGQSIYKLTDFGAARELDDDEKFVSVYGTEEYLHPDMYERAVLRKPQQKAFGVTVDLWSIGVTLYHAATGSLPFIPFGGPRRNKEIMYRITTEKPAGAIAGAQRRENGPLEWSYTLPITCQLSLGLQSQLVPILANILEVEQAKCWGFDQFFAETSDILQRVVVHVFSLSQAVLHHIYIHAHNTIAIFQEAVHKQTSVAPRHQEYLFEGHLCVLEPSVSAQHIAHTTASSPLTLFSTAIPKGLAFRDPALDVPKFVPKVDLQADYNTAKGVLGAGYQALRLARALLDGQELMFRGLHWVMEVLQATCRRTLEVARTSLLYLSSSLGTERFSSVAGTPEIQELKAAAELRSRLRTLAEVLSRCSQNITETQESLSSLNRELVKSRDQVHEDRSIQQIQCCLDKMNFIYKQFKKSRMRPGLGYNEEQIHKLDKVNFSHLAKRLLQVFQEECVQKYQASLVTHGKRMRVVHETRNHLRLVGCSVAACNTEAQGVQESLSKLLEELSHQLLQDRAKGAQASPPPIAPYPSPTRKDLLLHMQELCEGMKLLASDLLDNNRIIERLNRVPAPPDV
The note with it: at 0.1 µM.

Test [11] concerns the target T4, Inhibitor of nuclear factor kappa-B kinase subunit epsilon (Homo sapiens). The note with it: at 1 µM.
For test [12], the target named is T5, Serine/threonine-protein kinase Nek1 (Homo sapiens) (UniProt Q96PY6).
T5 sequence (whole entry): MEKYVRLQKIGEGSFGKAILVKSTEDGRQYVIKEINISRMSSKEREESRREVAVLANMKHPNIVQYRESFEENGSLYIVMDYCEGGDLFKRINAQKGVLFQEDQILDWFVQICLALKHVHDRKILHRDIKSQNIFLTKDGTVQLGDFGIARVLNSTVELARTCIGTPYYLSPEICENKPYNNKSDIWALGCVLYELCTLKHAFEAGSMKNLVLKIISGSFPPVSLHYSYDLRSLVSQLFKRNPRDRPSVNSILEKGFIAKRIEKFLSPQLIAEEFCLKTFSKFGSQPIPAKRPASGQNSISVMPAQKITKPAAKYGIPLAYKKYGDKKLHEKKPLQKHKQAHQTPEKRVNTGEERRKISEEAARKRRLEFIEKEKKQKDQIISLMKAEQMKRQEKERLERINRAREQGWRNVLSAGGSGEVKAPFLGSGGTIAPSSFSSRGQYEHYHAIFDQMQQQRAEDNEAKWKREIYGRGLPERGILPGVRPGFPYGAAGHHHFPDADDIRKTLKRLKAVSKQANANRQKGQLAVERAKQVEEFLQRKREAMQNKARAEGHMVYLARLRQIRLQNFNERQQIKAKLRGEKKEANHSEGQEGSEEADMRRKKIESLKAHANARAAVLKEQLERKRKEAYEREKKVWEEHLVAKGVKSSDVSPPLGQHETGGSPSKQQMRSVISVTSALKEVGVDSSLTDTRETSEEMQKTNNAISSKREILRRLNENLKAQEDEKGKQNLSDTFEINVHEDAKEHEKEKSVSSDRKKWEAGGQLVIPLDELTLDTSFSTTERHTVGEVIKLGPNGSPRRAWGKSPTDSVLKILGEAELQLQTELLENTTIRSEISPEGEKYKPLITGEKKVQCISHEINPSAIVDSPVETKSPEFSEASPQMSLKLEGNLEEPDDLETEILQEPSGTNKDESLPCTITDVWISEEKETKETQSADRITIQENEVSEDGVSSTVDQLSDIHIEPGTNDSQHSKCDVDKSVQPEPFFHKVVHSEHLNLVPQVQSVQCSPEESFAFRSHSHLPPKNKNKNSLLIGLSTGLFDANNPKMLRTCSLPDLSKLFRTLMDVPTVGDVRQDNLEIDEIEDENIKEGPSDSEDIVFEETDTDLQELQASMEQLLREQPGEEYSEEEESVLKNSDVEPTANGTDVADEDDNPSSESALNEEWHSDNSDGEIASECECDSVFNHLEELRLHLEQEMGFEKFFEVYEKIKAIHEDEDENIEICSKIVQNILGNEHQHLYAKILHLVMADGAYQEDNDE
The note with it: at 0.1 µM.

For test [13], the target named is T5, Serine/threonine-protein kinase Nek1 (Homo sapiens). The note with it: at 1 µM.
For test [14], the target named is T6, Serine/threonine-protein kinase Nek2 (Homo sapiens) (UniProt P51955).
T6 sequence (whole entry): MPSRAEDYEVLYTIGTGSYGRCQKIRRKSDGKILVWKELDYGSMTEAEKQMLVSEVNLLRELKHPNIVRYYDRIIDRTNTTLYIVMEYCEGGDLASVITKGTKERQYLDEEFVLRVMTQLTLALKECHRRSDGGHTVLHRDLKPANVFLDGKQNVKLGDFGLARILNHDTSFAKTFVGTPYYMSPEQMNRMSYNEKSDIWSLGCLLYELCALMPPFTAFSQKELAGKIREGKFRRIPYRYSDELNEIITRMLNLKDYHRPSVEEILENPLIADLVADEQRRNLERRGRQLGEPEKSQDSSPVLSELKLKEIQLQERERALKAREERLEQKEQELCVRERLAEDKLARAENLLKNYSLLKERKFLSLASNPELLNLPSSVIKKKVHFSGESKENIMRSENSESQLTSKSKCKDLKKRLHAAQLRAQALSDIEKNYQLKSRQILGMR
The note with it: at 0.1 µM.

Test [15] concerns the target T6, Serine/threonine-protein kinase Nek2 (Homo sapiens). The note with it: at 1 µM.
Test [16] deals with Serine/threonine-protein kinase Nek6 (Homo sapiens) (UniProt Q9HC98). The note with it: at 0.1 µM.
Serine/threonine-protein kinase Nek6 (Homo sapiens), sequence (Q9HC98 whole entry): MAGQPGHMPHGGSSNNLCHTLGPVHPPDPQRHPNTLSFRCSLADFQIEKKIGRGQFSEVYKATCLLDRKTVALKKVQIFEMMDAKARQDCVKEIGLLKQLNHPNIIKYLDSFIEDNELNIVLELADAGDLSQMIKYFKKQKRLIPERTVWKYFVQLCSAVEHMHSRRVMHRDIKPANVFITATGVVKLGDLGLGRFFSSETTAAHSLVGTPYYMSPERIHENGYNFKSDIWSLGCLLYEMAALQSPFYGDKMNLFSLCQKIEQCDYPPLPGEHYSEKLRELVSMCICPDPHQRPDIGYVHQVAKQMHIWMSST
For test [17] the target is unchanged. The note with it: at 1 µM.
The target in test [18] is Serine/threonine-protein kinase Nek7 (Homo sapiens) (UniProt Q8TDX7). The note with it: at 0.1 µM.
Serine/threonine-protein kinase Nek7 (Homo sapiens), sequence (Q8TDX7 whole entry, looked up): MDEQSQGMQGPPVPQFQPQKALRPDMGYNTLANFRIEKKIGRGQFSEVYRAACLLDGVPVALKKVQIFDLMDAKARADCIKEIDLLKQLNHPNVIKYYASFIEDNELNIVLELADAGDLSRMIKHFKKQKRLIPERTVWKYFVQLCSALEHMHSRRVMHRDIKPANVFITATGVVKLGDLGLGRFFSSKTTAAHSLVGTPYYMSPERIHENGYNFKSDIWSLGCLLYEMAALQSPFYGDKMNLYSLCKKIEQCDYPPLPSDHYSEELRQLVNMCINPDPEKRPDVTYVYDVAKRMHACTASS
Test [19] has the same target. The note with it: at 1 µM.
Test [20] has as its target T7, Serine/threonine-protein kinase Nek9 (Homo sapiens) (UniProt Q8TD19).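 Further: reported value is the mean percent inhibition of NEK9.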
T7 sequence (whole entry): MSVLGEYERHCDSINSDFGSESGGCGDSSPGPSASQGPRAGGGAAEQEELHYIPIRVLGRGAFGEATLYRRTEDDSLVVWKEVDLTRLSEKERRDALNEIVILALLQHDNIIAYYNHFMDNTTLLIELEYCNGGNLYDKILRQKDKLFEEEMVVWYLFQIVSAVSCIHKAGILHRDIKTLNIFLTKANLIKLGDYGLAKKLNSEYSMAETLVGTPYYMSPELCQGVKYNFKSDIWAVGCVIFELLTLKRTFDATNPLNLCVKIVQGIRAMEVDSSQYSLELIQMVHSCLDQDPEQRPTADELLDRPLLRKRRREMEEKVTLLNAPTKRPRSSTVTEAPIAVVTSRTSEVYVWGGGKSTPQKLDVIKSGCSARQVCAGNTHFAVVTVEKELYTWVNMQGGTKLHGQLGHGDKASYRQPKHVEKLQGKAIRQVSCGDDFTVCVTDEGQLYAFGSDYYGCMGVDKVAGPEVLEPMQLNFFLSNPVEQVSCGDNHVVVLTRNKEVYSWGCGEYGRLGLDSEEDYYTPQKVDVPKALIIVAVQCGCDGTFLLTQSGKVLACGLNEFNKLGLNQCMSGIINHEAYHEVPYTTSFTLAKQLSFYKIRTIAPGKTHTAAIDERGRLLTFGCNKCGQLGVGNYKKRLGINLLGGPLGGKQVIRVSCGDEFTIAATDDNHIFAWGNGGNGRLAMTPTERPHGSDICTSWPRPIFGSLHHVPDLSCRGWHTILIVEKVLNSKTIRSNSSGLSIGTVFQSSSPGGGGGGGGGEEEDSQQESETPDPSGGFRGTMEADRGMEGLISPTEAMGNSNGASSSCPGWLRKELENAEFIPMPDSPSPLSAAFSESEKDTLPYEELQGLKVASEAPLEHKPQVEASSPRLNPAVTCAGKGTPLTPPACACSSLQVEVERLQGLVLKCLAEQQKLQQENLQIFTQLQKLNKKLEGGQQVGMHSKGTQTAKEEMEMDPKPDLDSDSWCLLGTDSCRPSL
The note with it: at 0.1 µM.

Among the data in ChEMBL document CHEMBL1961873, “Compounds: GSK PKIS; Assays: Nanosyn kinase panel” (2012) are inhibition values, retold here.

One may read the inhibition as the change of the read-out against control, counted positive when it falls.

Sphingosine kinase 1 (Homo sapiens), sequence (Q9NYA1 whole entry): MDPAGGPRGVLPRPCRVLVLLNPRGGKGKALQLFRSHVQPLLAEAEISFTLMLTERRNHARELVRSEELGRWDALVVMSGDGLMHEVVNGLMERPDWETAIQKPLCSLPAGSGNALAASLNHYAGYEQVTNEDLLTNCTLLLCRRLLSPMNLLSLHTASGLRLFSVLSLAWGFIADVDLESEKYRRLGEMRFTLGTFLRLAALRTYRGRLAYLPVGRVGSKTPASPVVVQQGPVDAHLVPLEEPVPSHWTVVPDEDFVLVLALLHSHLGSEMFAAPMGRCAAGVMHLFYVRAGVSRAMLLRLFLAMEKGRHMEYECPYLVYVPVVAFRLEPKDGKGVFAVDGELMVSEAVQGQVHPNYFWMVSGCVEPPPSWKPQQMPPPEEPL

Regarding `Fc1ccc(-c2nn3ccccc3c2-c2ccncc2)cc1`, the inhibition in [1] is -4.19%; in test [2], 0.23%; in [3] it was -0.19%; in test [4], -0.45%; in [5] it was 0.13%; in test [6], 2.86%. Moreover, the inhibition in test [7] is -1.37%; in test [8] it was 0.51%; in test [9] it was 0.63%; in [10], 2.31%; in test [11], 0.04%; in test [12], 1.98%. Also, the inhibition in [13] amounted to 1.91%; in test [14], 1.2%; in test [15], 1.45%; in test [16], 0.37%; in [17], 1.47%; in [18], 3.72%. For the same compound, the inhibition amounted to 2.56% in [19] and 5.49% in test [20].
